High-throughput results from PubChem.
RECQ1 inh-1 – inhibitors of human RECQ1 DNA helicase | AID 2549 | hit rate 0.54% among 240,000 | RECQ1 DNA unwinding, red fluorescence kinetic read | Potency, µM (highest dose often 57.3 µM), usual class: inhibitors | P46063; further: nearly all actives have a fitted effect of over 30% in size
Target sequence (P46063 whole entry, looked up): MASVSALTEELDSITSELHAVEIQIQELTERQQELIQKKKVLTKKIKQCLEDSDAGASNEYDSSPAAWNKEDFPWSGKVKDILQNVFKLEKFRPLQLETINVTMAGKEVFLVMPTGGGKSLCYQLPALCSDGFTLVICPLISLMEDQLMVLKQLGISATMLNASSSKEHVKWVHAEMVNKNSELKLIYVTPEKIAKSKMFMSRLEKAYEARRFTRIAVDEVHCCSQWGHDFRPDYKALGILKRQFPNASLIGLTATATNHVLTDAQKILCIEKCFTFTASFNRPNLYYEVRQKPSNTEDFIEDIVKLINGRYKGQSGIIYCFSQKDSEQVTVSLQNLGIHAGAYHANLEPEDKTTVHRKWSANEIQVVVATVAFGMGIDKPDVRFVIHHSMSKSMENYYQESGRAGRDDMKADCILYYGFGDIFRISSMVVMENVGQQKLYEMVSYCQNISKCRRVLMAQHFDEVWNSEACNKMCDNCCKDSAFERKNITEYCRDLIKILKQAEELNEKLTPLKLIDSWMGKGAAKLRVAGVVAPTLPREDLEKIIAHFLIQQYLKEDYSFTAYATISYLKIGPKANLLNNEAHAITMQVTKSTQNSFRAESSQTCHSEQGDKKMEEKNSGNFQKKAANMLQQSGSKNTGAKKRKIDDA
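RECQ1T1 50 nM; forked duplex (20 bp + 30-nt ss tails) 200 nM, ATP 2 mM final; pH 8.0, 2 mM MgCl2, 2.5 ug/ml poly(dI-dC); 15 min compound preincubation; discontinuous kinetic read over 2 h at RT.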
BLM inh – Bloom syndrome helicase (human) inhibition; AID 2528; hit rate 0.2% among 350,000; recombinant BLM DNA unwinding, fluorescence dequenching; Potency, µM (titrated, usually from 56.1 µM), hits mostly inhibitors; further: nearly all actives have a fitted effect of over 35% in size
APE1 inh – APE1 (human) endonuclease inhibition; P27695; recombinant APE1, TAMRA/BHQ-2 abasic DNA cleavage fluorescence; Potency, µM (highest dose often 65.8 µM), hits mostly inhibitors; hit rate 0.35% among 350,000; AID 2517; further: nearly all actives have a fitted effect of over 55% in size
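0.75 nM APE1 + cpd, 15 min RT; start w/ 50 nM TAMRA/BHQ-2 THF-abasic dsDNA; kinetic fluor 525/598 nm ×3 reads @60 s; Δ(read3−read1); normalized to DMSO and NSC13755 control wells.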
L3MBTL1 inh – L3MBTL1 (human) inhibition | Q9Y468 | AlphaScreen L3MBTL1–H3K9me1 peptide binding | Potency, µM (highest dose often 57.1 µM), most hits filed as inhibitors | hit rate 0.66% among 230,000 | AID 485360; further: nearly all actives have a fitted effect of over 60% in size
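Displacement of a biotinylated histone H3(1-15) peptide monomethylated at Lys9 (75 nM) from L3MBTL1 (50 nM) was measured by AlphaScreen after a 30 min room-temperature compound incubation; cefsulodin titration served as intraplate control.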
RECQ1 inh conf – confirmation of human RECQ1 helicase inhibitors. Potency, µM (doses to about 229 µM), hits mostly inhibitors. RECQ1 helicase DNA unwinding, fluorescence. shares compounds with RECQ1 inh-1. hit rate 28% among 610. AID 2708; further: nearly all actives have a fitted effect of over 45% in size
ADP FP counter – ADP displacement flagged in RECQ1 inhibitor counter-screen | shares compounds with RECQ1 inh-1 | hit rate 27% among 530 | ADP fluorescence polarization displacement counterscreen | Potency, µM (top dose mostly 228 µM), hits mostly inhibitors; further: nearly all actives have a fitted effect of over 45% in size
RECQ1 inh-2 – confirmation of human RECQ1 helicase inhibitors | shares compounds with RECQ1 inh-1 | recombinant RECQ1 DNA unwinding, red fluorescence | Potency, µM (highest dose often 119 µM), most hits filed as inhibitors | hit rate 15% among 1,100 | AID 504841; further: nearly all actives have a fitted effect of over 50% in size
Of the large screens only hits and unclear results are named; the others gave an inactive call (follow-up assays come after a bar, where shown). Only some compounds are listed: those with a hit (about 0.78% of all), similar ones and a draw of the others. The call rests on the fitted dose curve; in most records, active means well fitted curve in the direction sought with a large enough effect; inconclusive means small, poorly fitted or top-dose-only effect, or another doubt; inactive means no such curve, though single readings can be large; an effect the other way counts as inactive or inconclusive.

COc1cccc2nc(-c3cccs3)nc(NN3C(=O)C=C(C)C3=O)c12	none (no result: L3MBTL1 inh)
O=S(=O)(Nc1nc2ccccc2nc1Nc1ccc(N2CCOCC2)cc1)c1cc(Cl)ccc1Cl	RECQ1 inh-1 inconclusive | RECQ1 inh-2 inactive
CCCC[C@H](NC(=O)[C@@H]1CCCN1C(=O)[C@H]1CCCN1C(=O)[C@H](Cc1ccccc1)NC(=O)[C@@H](Cc1c[nH]c2ccccc12)NC(=O)[C@H](C)NC(=O)[C@H](CCCN=C(N)N)NC(=O)OC(C)(C)C)C(N)=O	none (no result: L3MBTL1 inh)
CC(C)C(C(=O)O)N1C(=O)/C(=C/c2cccn2C)SC1=S (configuration not stated)	none
Nc1ccc(N=Nc2ccccc2)c(N)c1	none (no result: BLM inh, L3MBTL1 inh)
CCCCN(C(=O)Cn1ncc(Cl)c(Cl)c1=O)c1c(N)n(CC(C)C)c(=O)[nH]c1=O	RECQ1 inh-1 28µM | RECQ1 inh-2 inconclusive
O=C(CSc1nc2ccsc2c(=O)n1CC1CCC(C(=O)O)CC1)c1ccc(Cl)cc1 (configuration not stated)	RECQ1 inh-1 inconclusive, APE1 inh inconclusive (no result: L3MBTL1 inh) | RECQ1 inh-2 20µM
O=S(=O)(Nc1cccc2cccnc12)c1ccccc1O	none (no result: L3MBTL1 inh)
O=C(NCc1ccc(F)cc1)c1c2c(nc3ccccc13)CCC2	RECQ1 inh-1 inconclusive, L3MBTL1 inh inconclusive
CC(=O)C(C(C)=O)C1(O)C(=O)c2ccccc2C1=O	RECQ1 inh-1 inconclusive, BLM inh inconclusive, APE1 inh inconclusive, L3MBTL1 inh inconclusive | RECQ1 inh-2 inactive
CC1(C)Cc2c(c(-c3ccco3)nc3sc4c(NCCCO)ncnc4c23)CO1	none (no result: L3MBTL1 inh)
COc1cccc(-c2cn3c(n2)sc2cc(C(=O)NCCc4ccccc4)ccc23)c1	none (no result: RECQ1 inh-1, APE1 inh, L3MBTL1 inh)
Cc1cccc(N2CCN(C(=O)Cc3ccc(-n4c(=O)[nH]c5ccsc5c4=O)cc3)CC2)c1C	none | RECQ1 inh conf inactive | ADP FP counter inactive
CCOc1ccc(C(=O)N/N=C/c2ccc(-c3ccc(S(=O)(=O)Nc4ncccn4)cc3)o2)cc1	RECQ1 inh-1 inconclusive (no result: L3MBTL1 inh)
COc1ccccc1CNC(=O)COC(=O)c1cc(C)nc2ccccc12	none (no result: RECQ1 inh-1, BLM inh)
Cc1cc(=O)c2c(O)c(O)ccc2o1	RECQ1 inh-1 35µM, APE1 inh inconclusive, L3MBTL1 inh 18µM | RECQ1 inh-2 inactive
Cc1ccc(CNC(=O)c2oc3ccc(S(=O)(=O)N4CCCC(C)C4)cc3c2C)cc1 (configuration not stated)	none (no result: RECQ1 inh-1, APE1 inh, L3MBTL1 inh)
CCNc1ncc2nc(-c3cccs3)c(=O)n(CCc3ccccc3)c2n1	RECQ1 inh-1 28µM (no result: L3MBTL1 inh) | RECQ1 inh-2 79µM
Cc1ccc(C2=CC(C)(c3ccc(C)cc3)Nc3nc(C(F)(F)F)nn32)cc1 (configuration not stated)	RECQ1 inh-1 inconclusive | RECQ1 inh-2 inactive
Cc1ccc(-c2nc(S(=O)(=O)c3ccc(C)cc3)c(N3CCCCC3)o2)cc1	none (no result: RECQ1 inh-1, APE1 inh, L3MBTL1 inh)
CCOC(=O)c1c(-c2ccc(C)o2)csc1NC(=O)CSc1nncs1	RECQ1 inh-1 1.8µM, APE1 inh inconclusive | RECQ1 inh conf inactive | ADP FP counter inactive
Cc1cc(O)cc(O)c1C(=O)OC1(C)C(=O)C=C2C=C(/C=C/C(=O)O)OC=C2C1=O (configuration not stated)	RECQ1 inh-1 28µM, APE1 inh 14µM (no result: L3MBTL1 inh) | RECQ1 inh-2 inconclusive
C[C@H](NC(=O)CNC(=O)[C@@H](NC(=O)[C@H](Cc1ccccc1)NC(=O)CNC(=O)CNC[C@@H](N)Cc1ccccc1)[C@@H](C)O)C(=O)N[C@@H](CCCN=C(N)N)C(=O)N[C@@H](CCCCN)C(=O)N[C@@H](CO)C(=O)N[C@@H](C)C(=O)N[C@@H](CCCN=C(N)N)C(=O)N[C@@H](CCCCN)C(N)=O	none (no result: L3MBTL1 inh)
COC(=O)CCC(=O)OC1(C)C(=O)C=C2C=C(CCCNC(=O)OC(C)(C)C)OC=C2C1=O (configuration not stated)	none (no result: L3MBTL1 inh)
Cc1ccc2nc(/C(C#N)=C/c3ccc(-c4ccc(F)cc4F)o3)[nH]c2c1	none (no result: RECQ1 inh-1, APE1 inh, L3MBTL1 inh)
CCCNC(=O)OC[C@@H]1O[C@H](CCO/N=C(\C)CCC(=O)OC[C@@H]2O[C@H](C#Cc3ccccc3)C=C[C@@H]2Oc2ccc(C)cc2)C=C[C@@H]1Oc1ccc(OC)cc1	APE1 inh inconclusive (no result: L3MBTL1 inh)
Cn1c(N)c(C(=O)COC(=O)c2cc(-c3ccccc3)nc3ccccc23)c(=O)n(Cc2ccccc2)c1=O	none
CCNc1ncc2nc(-c3ccc(F)cc3)c(=O)n(CCc3ccccc3)c2n1	RECQ1 inh-1 28µM (no result: L3MBTL1 inh) | RECQ1 inh-2 79µM
O=C(CCCn1c(SCC(=O)c2ccc(O)c(O)c2)nc2ccccc2c1=O)NCC1CCCO1 (configuration not stated)	RECQ1 inh-1 14µM, APE1 inh 28µM, L3MBTL1 inh inconclusive | RECQ1 inh conf 71µM | ADP FP counter inactive | RECQ1 inh-2 11µM
COc1ccc(-n2c(SCC(=O)Nc3nc(C)cs3)nnc2-c2ccoc2C)cc1	none | RECQ1 inh conf inactive | ADP FP counter inactive
CCCCC#Cc1ccc(C(=O)NNC(=O)Nc2ccccc2)o1	RECQ1 inh-1 28µM | RECQ1 inh-2 inconclusive
COc1cccc(C(=O)N(Cc2cc3cc(C)ccc3[nH]c2=O)C(C)C)c1	RECQ1 inh-1 inconclusive | RECQ1 inh-2 inactive
CS(=O)(=O)c1ccc2c(c1)sc1nc(=O)c(/C=C3/C=CC(=O)C(O)=C3)c(N)n12	RECQ1 inh-1 16µM, BLM inh 25µM, APE1 inh 25µM, L3MBTL1 inh inconclusive | RECQ1 inh-2 7.9µM
COc1ccc(-c2csc(N(CCCN(C)C)C(=O)c3ccccc3F)n2)cc1	none (no result: RECQ1 inh-1)
O=C(CCCn1c(SCC(=O)NC2CCCCC2)nc2ccccc2c1=O)NCC1CCCO1 (configuration not stated)	none
CC(C)Cn1c(N)c(C(=O)COC(=O)c2cc(-c3ccccc3)nc3ccccc23)c(=O)n(C)c1=O	none
CS(=O)(=O)c1ccc(-c2csc(N3CCC(C(N)=O)CC3)n2)cc1	none (no result: RECQ1 inh-1, BLM inh, L3MBTL1 inh)
Cc1ccc(-c2ccc(CCC(=O)O)n2-c2ccc(C(C)C)cc2)cc1	none (no result: RECQ1 inh-1, APE1 inh, L3MBTL1 inh)
CCCCn1c(SCC(=O)c2ccc(O)c(O)c2)nc2ccsc2c1=O	RECQ1 inh-1 22µM | RECQ1 inh-2 8.9µM
COc1cccc(F)c1C(=O)NC(=O)Nc1ccc2nc(C)oc2c1	RECQ1 inh-1 35µM, APE1 inh inconclusive (no result: L3MBTL1 inh) | RECQ1 inh-2 inactive
CC(N)=NCCCC(N)C(=O)O (configuration not stated)	none (no result: BLM inh, L3MBTL1 inh)
O=C(Nc1nc(-c2ccccc2)cs1)c1cccnc1	none (no result: L3MBTL1 inh)
CSc1nc2ccc(NC(=O)NC(=O)c3c(F)cccc3F)cc2s1	none
O=C(N/N=C/c1ccc[nH]1)c1ccccc1O	RECQ1 inh-1 3.5µM | RECQ1 inh conf inactive | ADP FP counter inactive
C#CCOc1ccc(-c2no[n+]([O-])c2C#N)cc1	none (no result: RECQ1 inh-1, BLM inh, L3MBTL1 inh)
CCCCCOc1ccc(/C=C/C(=O)Nc2sc(C(C)=O)c(C)c2C(=O)OCC)cc1OC	none (no result: RECQ1 inh-1, APE1 inh, L3MBTL1 inh)
CSc1nc2ccccc2cc1/C=C(\C#N)c1cccc(Cl)c1	RECQ1 inh-1 13µM | RECQ1 inh-2 inactive
